Measured values published in the supplement of paper PMC10849652.
Targets with a hit are over-represented here; the source holds about 8,800 in all. About 0.5% of all pairs of compound and target were hits. A number with no mark means an inactive call.

Assays:
Assay in all cases: log2 fold change, soluble protein after heating vs DMSO (PISA); higher = thermal stabilisation; K562 lysate, 10 uM; active = over 0.2 and 3.5 SD of the protein, either way, in both replicates (recomputed)
[1] = compound: C#Cc1cccc(Nc2ncnc3cc(OCCOC)c(OCCOC)cc23)c1 [erlotinib]
Method in brief: (§1)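 Quantification was by TMTpro 16plex LC-MS/MS with equalised channel sums, applied to the supernatant after 21,000xg for 90 min. Samples were crude K562 extract at 1 mg/mL protein in PBS pH 7.4 with 1 mM MgCl2, treated with 10 μM compound for 30 min, heated for 3 min across 48°C-58°C, pooled and brought to 0.5% NP-40 at 4°C. Values are log-two fold changes in thermal stability relative to solvent controls, from duplicates.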

[2] = compound: C/C(=N\NC(=O)C1=CC(=CC=C1)S(=O)(=O)N2CCOCC2)/C3=C(C=CC(=C3)Cl)O
Method in brief: as §1

[3] = compound: C1=CC(=CC=C1C2=NC3=C(N2)C=C(C=C3)C(=O)N)OC4=CC=C(C=C4)Cl
Method in brief: as §1

[4] = compound: C1=CC2=C(C=CC(=C2)/C=C\3/C(=O)NC(=NCC4=CC=CS4)S3)N=C1
Method in brief: as §1

[5] = compound: C1=CC2=NC=CN=C2C=C1/C=C/3\C(=O)NC(=O)S3
Method in brief: as §1

[6] = compound: C1=CC=C(C=C1)C2=NC(=C(N2)C3=CC=NC=C3)C4=CC(=C(C=C4)Cl)O
Method in brief: as §1

[7] = compound: C1=CC=C2C(=C1)C3=NNC4=CC=CC(=C43)C2=O
Method in brief: as §1

[8] = compound: C1CCN(C1)C(=O)NC2=CC=CC(=C2)NC3=NC=C(C(=N3)NCCC4=CN=CN4)Br
Method in brief: as §1

[9] = compound: C1CN(CCC1(CC2=CC=C(C=C2)Cl)N)C3=NC=NC4=C3C=CN4
Method in brief: as §1

[10] = compound: C1COCCN1CCN2C3=CC=CC=C3N=C2NC(=O)C4=CC(=CC=C4)[N+](=O)[O-] [IRAK-1-4 Inhibitor I]
Method in brief: as §1

UniProt Q8IYU8, sequence (Q8IYU8 whole entry, looked up): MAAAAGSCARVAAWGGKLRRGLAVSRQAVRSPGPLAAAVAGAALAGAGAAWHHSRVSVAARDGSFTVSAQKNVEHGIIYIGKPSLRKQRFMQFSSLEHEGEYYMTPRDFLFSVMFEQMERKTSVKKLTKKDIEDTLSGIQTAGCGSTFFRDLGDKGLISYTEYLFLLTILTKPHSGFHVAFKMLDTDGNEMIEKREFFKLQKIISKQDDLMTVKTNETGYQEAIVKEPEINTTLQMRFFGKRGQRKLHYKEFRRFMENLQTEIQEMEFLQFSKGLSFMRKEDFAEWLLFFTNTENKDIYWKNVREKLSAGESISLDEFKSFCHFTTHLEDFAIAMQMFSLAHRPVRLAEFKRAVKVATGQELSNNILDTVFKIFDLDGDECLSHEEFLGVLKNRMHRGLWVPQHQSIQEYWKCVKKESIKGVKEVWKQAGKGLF
UniProt Q9BPX6, sequence (Q9BPX6 whole entry, looked up): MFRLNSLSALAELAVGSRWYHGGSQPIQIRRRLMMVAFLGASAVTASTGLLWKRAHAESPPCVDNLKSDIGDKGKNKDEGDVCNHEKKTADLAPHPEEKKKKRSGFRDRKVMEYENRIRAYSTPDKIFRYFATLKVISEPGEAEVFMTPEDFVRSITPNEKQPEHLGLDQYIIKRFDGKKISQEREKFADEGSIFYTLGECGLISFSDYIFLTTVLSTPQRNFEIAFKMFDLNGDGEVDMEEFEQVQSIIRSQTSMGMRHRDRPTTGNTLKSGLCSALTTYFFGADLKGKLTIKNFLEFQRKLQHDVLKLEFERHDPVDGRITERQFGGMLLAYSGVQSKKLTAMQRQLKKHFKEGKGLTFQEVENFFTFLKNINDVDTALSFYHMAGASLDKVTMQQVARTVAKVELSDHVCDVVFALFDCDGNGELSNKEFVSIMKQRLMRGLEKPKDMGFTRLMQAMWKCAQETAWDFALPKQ
UniProt Q9NS87, sequence (Q9NS87 whole entry, looked up): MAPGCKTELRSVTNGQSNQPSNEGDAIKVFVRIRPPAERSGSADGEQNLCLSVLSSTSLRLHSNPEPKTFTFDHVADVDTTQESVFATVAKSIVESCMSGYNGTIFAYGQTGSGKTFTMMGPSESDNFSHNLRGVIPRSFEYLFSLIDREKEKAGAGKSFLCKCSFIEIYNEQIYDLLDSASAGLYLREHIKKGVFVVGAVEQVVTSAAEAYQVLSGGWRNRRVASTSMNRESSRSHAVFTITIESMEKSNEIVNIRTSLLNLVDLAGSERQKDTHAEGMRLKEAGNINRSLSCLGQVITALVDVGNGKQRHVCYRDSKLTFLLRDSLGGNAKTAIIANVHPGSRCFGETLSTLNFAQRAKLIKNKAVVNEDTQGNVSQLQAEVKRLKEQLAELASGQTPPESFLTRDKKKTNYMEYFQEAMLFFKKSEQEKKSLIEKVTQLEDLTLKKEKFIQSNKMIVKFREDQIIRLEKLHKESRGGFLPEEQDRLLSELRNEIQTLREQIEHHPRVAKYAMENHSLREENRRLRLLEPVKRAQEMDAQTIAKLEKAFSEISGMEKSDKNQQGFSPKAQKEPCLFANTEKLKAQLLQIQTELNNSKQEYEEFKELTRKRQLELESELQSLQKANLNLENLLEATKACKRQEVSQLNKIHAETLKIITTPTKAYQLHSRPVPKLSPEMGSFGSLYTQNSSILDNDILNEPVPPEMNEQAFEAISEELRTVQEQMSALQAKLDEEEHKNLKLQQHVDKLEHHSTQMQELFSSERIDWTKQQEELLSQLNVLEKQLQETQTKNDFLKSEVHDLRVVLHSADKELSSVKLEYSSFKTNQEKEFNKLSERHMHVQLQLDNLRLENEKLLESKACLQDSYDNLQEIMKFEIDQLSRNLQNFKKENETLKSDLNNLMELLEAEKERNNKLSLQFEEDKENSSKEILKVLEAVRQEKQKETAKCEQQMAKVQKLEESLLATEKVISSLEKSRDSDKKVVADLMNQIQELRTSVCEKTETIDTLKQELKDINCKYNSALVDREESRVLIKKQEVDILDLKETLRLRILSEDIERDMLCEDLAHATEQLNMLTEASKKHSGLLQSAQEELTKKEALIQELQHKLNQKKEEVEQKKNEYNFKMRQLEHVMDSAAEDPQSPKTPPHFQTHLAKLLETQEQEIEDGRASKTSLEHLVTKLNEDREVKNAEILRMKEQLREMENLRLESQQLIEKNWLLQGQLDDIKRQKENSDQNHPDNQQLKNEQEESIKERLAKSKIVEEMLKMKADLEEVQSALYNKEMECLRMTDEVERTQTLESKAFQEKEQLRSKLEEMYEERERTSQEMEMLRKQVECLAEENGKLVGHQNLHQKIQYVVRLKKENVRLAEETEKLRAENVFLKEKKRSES
UniProt Q9Y2X0, sequence (Q9Y2X0 whole entry, looked up): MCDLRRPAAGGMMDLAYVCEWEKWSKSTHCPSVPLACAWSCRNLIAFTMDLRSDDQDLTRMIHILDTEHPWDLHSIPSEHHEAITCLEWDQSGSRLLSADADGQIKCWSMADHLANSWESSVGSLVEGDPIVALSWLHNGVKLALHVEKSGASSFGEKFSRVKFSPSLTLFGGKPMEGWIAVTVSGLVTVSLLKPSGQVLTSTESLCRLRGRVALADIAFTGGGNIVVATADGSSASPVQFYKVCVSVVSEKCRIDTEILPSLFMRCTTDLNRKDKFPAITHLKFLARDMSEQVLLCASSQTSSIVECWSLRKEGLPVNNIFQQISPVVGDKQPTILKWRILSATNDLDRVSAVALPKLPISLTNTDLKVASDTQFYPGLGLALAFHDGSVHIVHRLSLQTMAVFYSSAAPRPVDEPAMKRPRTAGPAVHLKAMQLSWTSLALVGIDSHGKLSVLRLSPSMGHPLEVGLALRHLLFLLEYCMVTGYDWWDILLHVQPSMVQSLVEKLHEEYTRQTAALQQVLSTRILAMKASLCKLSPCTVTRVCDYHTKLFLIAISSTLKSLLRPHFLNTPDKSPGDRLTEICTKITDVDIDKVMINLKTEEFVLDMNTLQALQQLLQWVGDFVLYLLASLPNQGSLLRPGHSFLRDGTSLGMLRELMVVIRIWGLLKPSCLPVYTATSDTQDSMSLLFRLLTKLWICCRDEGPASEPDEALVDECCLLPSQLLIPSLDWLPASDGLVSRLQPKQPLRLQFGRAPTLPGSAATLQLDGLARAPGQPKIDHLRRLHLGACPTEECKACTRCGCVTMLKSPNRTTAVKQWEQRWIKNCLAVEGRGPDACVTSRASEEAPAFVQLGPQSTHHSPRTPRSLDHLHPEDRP
UniProt Q9BTE3, sequence (Q9BTE3 whole entry, looked up): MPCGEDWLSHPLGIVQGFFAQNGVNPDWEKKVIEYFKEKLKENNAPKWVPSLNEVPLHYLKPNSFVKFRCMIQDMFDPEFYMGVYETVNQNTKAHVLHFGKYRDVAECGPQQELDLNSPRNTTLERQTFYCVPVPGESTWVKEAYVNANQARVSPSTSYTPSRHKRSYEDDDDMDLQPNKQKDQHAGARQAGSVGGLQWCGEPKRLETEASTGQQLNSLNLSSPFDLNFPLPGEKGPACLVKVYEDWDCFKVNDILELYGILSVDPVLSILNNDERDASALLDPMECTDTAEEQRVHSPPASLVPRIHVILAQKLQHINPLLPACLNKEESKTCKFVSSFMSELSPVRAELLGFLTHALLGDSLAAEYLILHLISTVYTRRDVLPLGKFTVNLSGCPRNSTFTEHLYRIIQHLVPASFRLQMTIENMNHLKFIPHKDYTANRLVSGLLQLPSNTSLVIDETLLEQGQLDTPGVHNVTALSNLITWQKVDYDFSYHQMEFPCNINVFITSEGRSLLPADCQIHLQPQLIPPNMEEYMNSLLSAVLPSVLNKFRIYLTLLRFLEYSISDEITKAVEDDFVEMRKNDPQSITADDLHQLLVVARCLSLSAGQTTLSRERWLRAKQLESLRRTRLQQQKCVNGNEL
UniProt Q9UI95, sequence (Q9UI95 whole entry, looked up): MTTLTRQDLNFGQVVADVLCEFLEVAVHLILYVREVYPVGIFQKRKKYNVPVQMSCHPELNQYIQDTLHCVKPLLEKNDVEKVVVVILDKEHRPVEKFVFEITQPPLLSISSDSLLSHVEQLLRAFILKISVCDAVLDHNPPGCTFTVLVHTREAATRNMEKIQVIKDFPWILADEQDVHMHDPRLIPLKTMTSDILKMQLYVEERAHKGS
UniProt Q14657, sequence (Q14657 whole entry, looked up): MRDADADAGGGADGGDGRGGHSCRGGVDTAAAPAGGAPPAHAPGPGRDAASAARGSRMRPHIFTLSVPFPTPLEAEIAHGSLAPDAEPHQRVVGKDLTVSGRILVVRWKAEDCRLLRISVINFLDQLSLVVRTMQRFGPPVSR
UniProt Q9BW19, sequence (Q9BW19 whole entry, looked up): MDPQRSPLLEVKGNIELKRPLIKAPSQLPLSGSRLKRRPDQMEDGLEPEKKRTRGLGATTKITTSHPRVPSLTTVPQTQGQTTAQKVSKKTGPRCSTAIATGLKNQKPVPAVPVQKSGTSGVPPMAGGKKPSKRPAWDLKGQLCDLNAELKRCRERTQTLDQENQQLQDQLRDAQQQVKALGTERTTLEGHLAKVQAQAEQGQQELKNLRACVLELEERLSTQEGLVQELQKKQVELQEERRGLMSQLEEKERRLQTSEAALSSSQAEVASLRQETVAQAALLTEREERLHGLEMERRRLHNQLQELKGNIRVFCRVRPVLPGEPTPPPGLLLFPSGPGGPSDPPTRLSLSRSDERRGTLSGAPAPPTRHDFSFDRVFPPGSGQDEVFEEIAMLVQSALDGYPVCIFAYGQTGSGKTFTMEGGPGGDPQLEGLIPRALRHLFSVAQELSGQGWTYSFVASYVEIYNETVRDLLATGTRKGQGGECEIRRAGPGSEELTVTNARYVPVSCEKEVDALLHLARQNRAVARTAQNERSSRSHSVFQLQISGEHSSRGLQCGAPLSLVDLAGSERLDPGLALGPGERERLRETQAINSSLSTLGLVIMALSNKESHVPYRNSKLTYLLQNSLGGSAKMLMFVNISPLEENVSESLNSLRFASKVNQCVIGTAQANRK
UniProt O14880, sequence (O14880 whole entry, looked up): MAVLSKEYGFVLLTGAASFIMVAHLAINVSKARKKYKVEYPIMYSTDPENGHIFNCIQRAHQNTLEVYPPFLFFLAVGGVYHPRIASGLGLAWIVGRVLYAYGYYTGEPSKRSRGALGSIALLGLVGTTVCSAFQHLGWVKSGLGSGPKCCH

| Target | log2 fold change [1] | log2 fold change [2] | log2 fold change [3] | log2 fold change [4] | log2 fold change [5] | log2 fold change [6] | log2 fold change [7] | log2 fold change [8] | log2 fold change [9] | log2 fold change [10] |
| --- | --- | --- | --- | --- | --- | --- | --- | --- | --- | --- |
| MOSPD2 (UniProt Q8NHP6) | -0.049 | 0.152 | 0 | 0.072 | 0.027 | -0.015 | 0.157 | -0.062 | -0.023 | 0.057 |
| MORF4L1 isoform 2 (UniProt Q9UBU8) | 0.028 | 0.06 | 0.046 | -0.027 | -0.032 | -0.005 | 0.017 | -0.04 | -0.01 | 0.013 |
| MAPK14 (UniProt Q16539) | 0.044 | 0.038 | -0.1 | -0.05 | -0.012 | 0.82 (active) | 0.081 | -0.076 | 0.015 | 0.013 |
| LSM8 (UniProt O95777) | -0.034 | 0.003 | -0.003 | 0.027 | 0.423 (active) | -0.026 | 0.066 | -0.008 | -0.021 | 0.028 |
| MCMBP (UniProt Q9BTE3) | 0.038 | 0.069 | 0.024 | 0.063 | 0.01 | -0.017 | 0.001 | -0.023 | 0.072 | 0 |
| MAD2L2 (UniProt Q9UI95) | 0.173 | 0.004 | 0.209 | -0.035 | 0.035 | -0.09 | -0.101 | 0.094 | 0.102 | 0.004 |
| MLST8 (UniProt Q9BVC4) | 0.038 | 0.008 | -0.041 | 0.015 | 0.012 | 0.015 | 0.002 | -0.091 | 0.033 | -0.001 |
| MLXIP (UniProt Q9HAP2) | 0.011 | 0.003 | 0.027 | 0.01 | -0.017 | 0.04 | -0.011 | -0.025 | -0.01 | 0.003 |
| MED14 (UniProt O60244) | -0.012 | 0.018 | 0.008 | 0.027 | 0.015 | 0 | -0.066 | -0.014 | -0.042 | 0.005 |
| KIF22 (UniProt Q14807) | 0.012 | -0.074 | 0.076 | -0.147 | -0.007 | -0.063 | -0.123 | 0.026 | 0.05 | 0.06 |
| LAS1L (UniProt Q9Y4W2) | 0.053 | -0.011 | -0.003 | -0.018 | 0.022 | 0.007 | 0.028 | -0.004 | -0.027 | -0.002 |
| MICU2 (UniProt Q8IYU8) | 0.025 | 0.04 | -0.008 | -0.024 | -0.011 | 0.061 | -0.094 | -0.037 | 0.038 | -0.044 |
| MAP3K4 (UniProt Q9Y6R4) | 0.051 | -0.027 | -0.026 | 0.011 | -0.014 | 0.018 | 0.105 | 0.051 | -0.101 | -0.013 |
| MGST1 (UniProt P10620) | -0.041 | -0.068 | 0.016 | -0.051 | 0.024 | -0.031 | -0.036 | -0.07 | 0.089 | 0.067 |
| KIF15 (UniProt Q9NS87) | 0.004 | 0.025 | -0.01 | 0.011 | -0.019 | 0.048 | -0.054 | -0.04 | -0.019 | -0.012 |
| LAGE3 (UniProt Q14657) | 0.028 | 0.342 (active) | 0.074 | -0.008 | -0.092 | -0.018 | 0.091 | 0 | 0.022 | 0.06 |
| MGST3 (UniProt O14880) | 0.007 | 0.011 | 0.008 | 0.022 | 0.011 | -0.021 | -0.054 | -0.009 | -0.035 | 0.019 |
| LRCH3 (UniProt Q96II8) | 0.043 | 0.047 | 0.021 | -0.013 | 0.001 | 0 | -0.053 | -0.102 | -0.014 | 0.028 |
| MICU1 isoform 3 (UniProt Q9BPX6) | 0.009 | 0.049 | -0.029 | -0.017 | -0.012 | -0.047 | 0.001 | 0.016 | 0.012 | 0.024 |
| KNL1 (UniProt Q8NG31) | -0.005 | -0.015 | 0.002 | 0 | -0.017 | 0.019 | -0.015 | 0.006 | -0.007 | 0.002 |
| KLC2 (UniProt Q9H0B6) | -0.008 | 0.065 | 0.07 | 0.008 | -0.056 | 0.004 | -0.061 | -0.048 | -0.056 | -0.009 |
| MAP2K2 (UniProt P36507) | 0.049 | 0.005 | 0.023 | -0.023 | -0.006 | 0.001 | 0.249 | 0.219 | 0.017 | 0 |
| LARS2 (UniProt Q15031) | 0.027 | 0.033 | 0.549 (active) | -0.012 | -0.041 | 0.014 | 0.029 | 0.03 | 0.039 | -0.021 |
| LRRC40 (UniProt Q9H9A6) | -0.014 | 0.009 | 0.004 | -0.002 | -0.028 | -0.015 | -0.014 | -0.036 | -0.011 | -0.017 |
| MRPL28 (UniProt Q13084) | -0.112 | -0.085 | 0.027 | 0.011 | -0.074 | 0.017 | 0.024 | 0.042 | -0.031 | -0.03 |
| KIFC1 (UniProt Q9BW19) | 0.003 | 0.061 | 0.011 | -0.002 | -0.048 | 0.011 | -0.012 | -0.009 | 0.025 | -0.023 |
| MITD1 (UniProt Q8WV92) | -0.016 | 0.025 | -0.019 | 0.021 | 0.014 | -0.072 | -0.016 | -0.047 | -0.02 | -0.033 |
| KPNA2 (UniProt P52292) | 0.009 | 0.03 | -0.026 | 0.005 | 0.002 | -0.003 | -0.053 | -0.017 | 0.013 | -0.02 |
| MED16 (UniProt Q9Y2X0) | 0.018 | -0.033 | 0.001 | 0.019 | -0.011 | 0.008 | -0.071 | 0.01 | -0.045 | -0.001 |
| LETM1 (UniProt O95202) | -0.012 | 0.061 | -0.157 | 0.012 | 0.014 | 0.01 | 0.044 | -0.006 | 0.02 | -0.013 |
